Assay results published in the supplement of paper PMC10849652.
The full data set covers some 7,900 targets. This sample favours those with a hit. About 0.6% of all pairs of compound and target were hits.

Experiments:
Experiment in all cases: log2 fold change, soluble protein after heating vs DMSO (PISA); higher = thermal stabilisation; K562 cells, 10 uM, 30 min; active = over 0.2 and 3.5 SD of the protein, either way, in both replicates (recomputed)
bafetinib = compound: Cc1ccc(NC(=O)c2ccc(CN3CC[C@H](N(C)C)C3)c(C(F)(F)F)c2)cc1Nc1nccc(-c2cncnc2)n1 [bafetinib]
Method in brief: (§1)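 K562 cells at 2×10^6 cells/mL were given 10 μM compound for 30 min. Aliquots then went through 3 min of heating across 48°C-58°C, were pooled, and were extracted in PBS with 0.5% NP-40 at 4°C, and the supernatant after 21,000xg for 90 min was quantified by TMTpro 16plex LC-MS/MS with channel sums equalised. Thermal stability relative to control samples, from duplicates, is given as log2 fold change.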

[1] = compound: Cc1cccc(CC(=O)N2CCc3c2ccc(-c2cn(C)c4ncnc(N)c24)c3F)n1
Method in brief: as §1

nilotinib = compound: Cc1cn(-c2cc(NC(=O)c3ccc(C)c(Nc4nccc(-c5cccnc5)n4)c3)cc(C(F)(F)F)c2)cn1 [nilotinib]
Method in brief: as §1

[2] = compound: Cc1nc(Nc2n[nH]c3c2CN(C(=O)N[C@H](CN(C)C)c2ccccc2)C3(C)C)c2sccc2n1
Method in brief: as §1

dasatinib = compound: Cc1nc(Nc2ncc(C(=O)Nc3c(C)cccc3Cl)s2)cc(N2CCN(CCO)CC2)n1 [dasatinib]
Method in brief: as §1

[3] = compound: Cc1ncc(-c2ccnc(Nc3ccc(S(C)(=O)=O)cc3)n2)n1C(C)C
Method in brief: as §1

[4] = compound: Cn1cc(-c2ccc3c(c2)CCN3C(=O)Cc2cccc(C(F)(F)F)c2)c2c(N)ncnc21
Method in brief: as §1

[5] = compound: Cn1cc(-c2ccc3nnc(C(F)(F)c4ccc5ncccc5c4)n3n2)cn1
Method in brief: as §1

tipifarnib = compound: Cn1cncc1[C@@](N)(c1ccc(Cl)cc1)c1ccc2c(c1)c(-c1cccc(Cl)c1)cc(=O)n2C [tipifarnib]
Method in brief: as §1

mubritinib = compound: FC(F)(F)c1ccc(/C=C/c2nc(COc3ccc(CCCCn4ccnn4)cc3)co2)cc1 [mubritinib]
Method in brief: as §1

Measured: log2 fold change

EEF1AKNMT (UniProt Q8N6R0)
inactive: bafetinib 0.067 | [1] -0.008 | nilotinib -0.02 | [2] -0.062 | dasatinib -0.118 | [3] 0.084 | [4] -0.031 | [5] 0.003 | tipifarnib -0.154 | mubritinib 0.089

CYBA (UniProt P13498)
Chain of UniProt P13498 (P13498 whole entry, looked up): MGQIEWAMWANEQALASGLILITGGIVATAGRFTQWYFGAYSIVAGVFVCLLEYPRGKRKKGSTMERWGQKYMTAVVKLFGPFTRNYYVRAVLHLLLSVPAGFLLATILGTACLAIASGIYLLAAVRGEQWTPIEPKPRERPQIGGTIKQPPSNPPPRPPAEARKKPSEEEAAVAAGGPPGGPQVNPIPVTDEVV
inactive: [1] -0.06 | nilotinib 0.01 | [2] 0.034 | dasatinib -0.077 | [3] 0.026 | [4] 0.002 | [5] 0.004 | tipifarnib 0 | mubritinib 0.006
active: bafetinib -0.24

EDEM2 (UniProt Q9BV94)
inactive: bafetinib 0.094 | [1] 0 | nilotinib -0.096 | [2] 0.003 | dasatinib 0.114 | [3] -0.011 | [4] -0.046 | [5] 0 | tipifarnib 0.15 | mubritinib -0.117

FAAP100 (UniProt Q0VG06)
inactive: bafetinib 0.201 | [1] 0.043 | nilotinib -0.032 | [2] -0.005 | dasatinib 0.035 | [3] -0.039 | [4] -0.005 | [5] 0.101 | tipifarnib 0.1 | mubritinib 0

EBNA1BP2 (UniProt Q99848)
Chain of UniProt Q99848 (Q99848 whole entry, looked up): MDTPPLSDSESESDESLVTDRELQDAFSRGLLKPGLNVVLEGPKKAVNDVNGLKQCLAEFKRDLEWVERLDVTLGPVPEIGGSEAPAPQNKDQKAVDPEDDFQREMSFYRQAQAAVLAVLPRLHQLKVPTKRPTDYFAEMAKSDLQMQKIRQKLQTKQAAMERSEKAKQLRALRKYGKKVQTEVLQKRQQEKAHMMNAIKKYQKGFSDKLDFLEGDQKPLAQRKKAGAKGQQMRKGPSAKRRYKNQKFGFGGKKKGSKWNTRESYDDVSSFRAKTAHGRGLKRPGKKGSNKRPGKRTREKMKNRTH
inactive: bafetinib 0.312 | [1] -0.114 | nilotinib 0.114 | [2] -0.089 | dasatinib 0.226 | [3] -0.004 | [4] -0.499 | [5] -0.176 | tipifarnib 0.134 | mubritinib -0.124

FAM241A (UniProt Q8N8J7)
Chain of UniProt Q8N8J7 (Q8N8J7 whole entry, looked up): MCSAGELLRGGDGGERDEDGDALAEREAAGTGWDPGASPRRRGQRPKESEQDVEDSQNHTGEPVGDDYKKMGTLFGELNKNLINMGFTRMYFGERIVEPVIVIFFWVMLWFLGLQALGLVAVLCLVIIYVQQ
inactive: bafetinib -0.143 | [1] -0.056 | nilotinib -0.027 | [2] 0.029 | dasatinib 0.02 | [3] -0.095 | [4] 0.046 | [5] 0.049 | tipifarnib 0.008 | mubritinib 0.028

DBN1 isoform 3 (UniProt Q16643)
Chain of UniProt Q16643 (Q16643 whole entry, looked up): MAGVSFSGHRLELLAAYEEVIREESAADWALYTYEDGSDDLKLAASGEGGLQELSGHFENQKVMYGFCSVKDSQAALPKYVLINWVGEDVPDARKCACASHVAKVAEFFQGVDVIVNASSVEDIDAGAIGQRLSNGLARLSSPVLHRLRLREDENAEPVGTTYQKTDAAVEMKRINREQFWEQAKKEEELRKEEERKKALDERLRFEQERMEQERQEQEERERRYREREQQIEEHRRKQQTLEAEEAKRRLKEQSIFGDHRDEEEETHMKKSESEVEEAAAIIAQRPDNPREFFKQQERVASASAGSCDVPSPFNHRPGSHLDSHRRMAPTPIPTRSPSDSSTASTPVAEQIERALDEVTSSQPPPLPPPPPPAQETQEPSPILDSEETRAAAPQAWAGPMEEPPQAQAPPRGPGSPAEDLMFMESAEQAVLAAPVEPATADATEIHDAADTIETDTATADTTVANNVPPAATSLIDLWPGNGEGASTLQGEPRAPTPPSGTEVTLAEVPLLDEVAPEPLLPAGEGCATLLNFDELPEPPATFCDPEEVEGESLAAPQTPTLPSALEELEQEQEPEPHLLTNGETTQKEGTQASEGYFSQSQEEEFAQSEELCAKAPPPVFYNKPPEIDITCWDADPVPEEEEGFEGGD
inactive: bafetinib -0.106 | [1] 0.032 | nilotinib -0.05 | [2] -0.043 | [3] -0.041 | [4] -0.22 | [5] -0.069 | tipifarnib 0.086 | mubritinib 0
active: dasatinib 0.264

DHPS (UniProt M0R1T2)
inactive: bafetinib 0.081

EPHX2 (UniProt P34913)
Chain of UniProt P34913 (P34913 whole entry, looked up): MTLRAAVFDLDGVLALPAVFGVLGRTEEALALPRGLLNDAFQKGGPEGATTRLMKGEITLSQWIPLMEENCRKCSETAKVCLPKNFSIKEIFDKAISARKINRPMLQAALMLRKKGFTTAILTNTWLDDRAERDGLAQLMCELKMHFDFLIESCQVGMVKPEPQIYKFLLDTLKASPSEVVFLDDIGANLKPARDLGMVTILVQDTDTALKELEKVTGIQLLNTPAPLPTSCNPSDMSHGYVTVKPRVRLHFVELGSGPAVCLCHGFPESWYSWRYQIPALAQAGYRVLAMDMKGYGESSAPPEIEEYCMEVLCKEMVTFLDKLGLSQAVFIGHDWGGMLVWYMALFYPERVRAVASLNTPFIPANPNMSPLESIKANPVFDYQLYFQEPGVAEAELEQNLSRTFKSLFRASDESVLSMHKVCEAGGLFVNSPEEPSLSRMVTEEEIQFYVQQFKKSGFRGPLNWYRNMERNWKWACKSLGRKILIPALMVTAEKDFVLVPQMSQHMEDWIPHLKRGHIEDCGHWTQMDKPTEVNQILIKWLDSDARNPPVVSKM
inactive: bafetinib 0.131 | [1] -0.097 | nilotinib 0.152 | [2] -0.029 | dasatinib -0.041 | [3] 0.073 | [4] 0.051 | [5] 0.016 | tipifarnib 0.065 | mubritinib 0.11

DLD (UniProt P09622)
active: mubritinib -0.429
inactive: bafetinib -0.028 | [1] -0.042 | nilotinib 0.034 | [2] -0.018 | dasatinib -0.025 | [3] -0.066 | [4] -0.04 | [5] 0.015 | tipifarnib -0.008

ESS2 (UniProt Q96DF8)
Chain of UniProt Q96DF8 (Q96DF8 whole entry, looked up): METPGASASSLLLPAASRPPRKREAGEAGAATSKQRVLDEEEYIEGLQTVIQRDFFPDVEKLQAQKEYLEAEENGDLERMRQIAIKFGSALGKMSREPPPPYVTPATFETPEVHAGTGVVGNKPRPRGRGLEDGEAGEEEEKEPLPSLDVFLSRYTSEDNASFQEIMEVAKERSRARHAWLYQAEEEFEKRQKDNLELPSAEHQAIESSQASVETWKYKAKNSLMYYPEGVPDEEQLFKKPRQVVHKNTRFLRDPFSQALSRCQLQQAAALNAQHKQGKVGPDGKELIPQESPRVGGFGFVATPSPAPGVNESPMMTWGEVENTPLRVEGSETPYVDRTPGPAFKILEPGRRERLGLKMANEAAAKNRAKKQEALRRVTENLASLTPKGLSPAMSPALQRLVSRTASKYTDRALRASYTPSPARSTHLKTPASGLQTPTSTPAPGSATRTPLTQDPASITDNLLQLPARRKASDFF
inactive: bafetinib -0.186 | [1] -0.07 | nilotinib 0.013 | [2] -0.048 | dasatinib 0.011 | [3] 0.019 | [4] -0.061 | [5] -0.081 | tipifarnib 0.038 | mubritinib 0.008

EMD (UniProt P50402)
inactive: bafetinib -0.167 | [1] -0.081 | nilotinib 0.074 | [2] -0.071 | dasatinib -0.017 | [3] -0.045 | [4] -0.005 | [5] -0.098 | tipifarnib 0.087 | mubritinib 0.031

CTSC (UniProt P53634)
Chain of UniProt P53634 (P53634 whole entry, looked up): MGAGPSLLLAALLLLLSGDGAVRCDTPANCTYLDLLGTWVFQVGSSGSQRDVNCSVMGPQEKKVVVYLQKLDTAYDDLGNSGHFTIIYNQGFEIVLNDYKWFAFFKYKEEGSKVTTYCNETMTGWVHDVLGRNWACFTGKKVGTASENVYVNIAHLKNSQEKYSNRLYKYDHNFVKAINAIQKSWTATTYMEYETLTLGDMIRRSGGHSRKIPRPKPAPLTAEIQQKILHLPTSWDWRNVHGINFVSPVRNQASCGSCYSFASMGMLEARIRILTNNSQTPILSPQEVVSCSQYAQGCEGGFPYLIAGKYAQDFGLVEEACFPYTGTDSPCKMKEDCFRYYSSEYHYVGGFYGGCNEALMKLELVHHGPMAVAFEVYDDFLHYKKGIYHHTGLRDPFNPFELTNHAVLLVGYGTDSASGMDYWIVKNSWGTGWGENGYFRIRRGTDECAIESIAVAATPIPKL
inactive: [1] -0.004 | nilotinib -0.008 | [2] 0 | dasatinib 0.046 | [3] -0.033 | [4] 0.041 | [5] 0.004 | tipifarnib -0.039 | mubritinib 0.056
active: bafetinib -0.452

DDX46 (UniProt Q7L014)
active: [2] -1.44 | mubritinib 0.604
inactive: bafetinib 0.196 | [1] 0.094 | nilotinib 0.271 | dasatinib -0.084 | [3] 0.1 | [4] 0.104 | [5] 0.102 | tipifarnib -0.113

DAXX (UniProt Q9UER7)
inactive: bafetinib -0.119 | [1] -0.089 | nilotinib 0.055 | [2] -0.106 | dasatinib -0.034 | [3] 0 | [4] 0.061 | [5] -0.016 | tipifarnib 0.034

ERLIN1 (UniProt O75477)
inactive: bafetinib 0.041 | [1] 0.094 | nilotinib -0.153 | [2] 0.032 | dasatinib -0.031 | [3] 0.004 | [4] -0.11 | [5] 0.002 | tipifarnib 0.026 | mubritinib -0.053

ESYT1 isoform 2 (UniProt Q9BSJ8)
inactive: bafetinib 0.112 | [1] 0.137 | nilotinib -0.088 | [2] -0.208 | dasatinib -0.147 | [3] 0.022 | [4] -0.059 | [5] -0.06 | tipifarnib 0.007 | mubritinib -0.092

DNAH11 (UniProt Q96DT5)
inactive: bafetinib 0.097 | [1] -0.396 | nilotinib 0.101 | [2] 0.015 | dasatinib -0.036 | [3] 0.072 | [4] -0.441 | [5] 0.126 | tipifarnib 0.344 | mubritinib -0.276

DUS3L (UniProt Q96G46)
inactive: bafetinib -0.041 | [1] -0.02 | nilotinib -0.073 | [2] -0.059 | dasatinib -0.005 | [3] 0.021 | [4] -0.064 | [5] -0.017 | tipifarnib 0.053 | mubritinib -0.115

CTSB (UniProt P07858)
inactive: [1] -0.038 | nilotinib 0.001 | [2] -0.028 | dasatinib -0.008 | [3] -0.029 | [4] 0.014 | [5] 0.033 | tipifarnib 0.008 | mubritinib -0.007
active: bafetinib -0.842

FAM50A (UniProt Q14320)
Chain of UniProt Q14320 (Q14320 whole entry, looked up): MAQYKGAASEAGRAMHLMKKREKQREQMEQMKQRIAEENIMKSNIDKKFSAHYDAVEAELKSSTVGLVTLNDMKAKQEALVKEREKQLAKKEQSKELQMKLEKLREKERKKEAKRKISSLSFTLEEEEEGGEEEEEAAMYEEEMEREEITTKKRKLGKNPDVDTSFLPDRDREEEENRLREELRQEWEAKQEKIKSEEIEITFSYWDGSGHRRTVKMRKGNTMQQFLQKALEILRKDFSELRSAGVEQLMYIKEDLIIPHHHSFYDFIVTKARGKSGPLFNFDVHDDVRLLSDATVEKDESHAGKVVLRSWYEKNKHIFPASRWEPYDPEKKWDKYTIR
inactive: bafetinib -0.035 | [1] -0.045 | nilotinib -0.016 | [2] -0.096 | dasatinib -0.134 | [3] 0.029 | [4] -0.021 | [5] 0.044 | tipifarnib -0.031 | mubritinib 0.083

DTWD1 (UniProt Q8N5C7)
inactive: bafetinib 0.006 | [1] -0.014 | nilotinib 0.057 | [2] 0 | dasatinib 0.001 | [3] 0.082 | [4] 0.051 | [5] -0.027 | tipifarnib -0.02 | mubritinib 0.02

DDX4 (UniProt Q9NQI0)
Chain of UniProt Q9NQI0 (Q9NQI0 whole entry, looked up): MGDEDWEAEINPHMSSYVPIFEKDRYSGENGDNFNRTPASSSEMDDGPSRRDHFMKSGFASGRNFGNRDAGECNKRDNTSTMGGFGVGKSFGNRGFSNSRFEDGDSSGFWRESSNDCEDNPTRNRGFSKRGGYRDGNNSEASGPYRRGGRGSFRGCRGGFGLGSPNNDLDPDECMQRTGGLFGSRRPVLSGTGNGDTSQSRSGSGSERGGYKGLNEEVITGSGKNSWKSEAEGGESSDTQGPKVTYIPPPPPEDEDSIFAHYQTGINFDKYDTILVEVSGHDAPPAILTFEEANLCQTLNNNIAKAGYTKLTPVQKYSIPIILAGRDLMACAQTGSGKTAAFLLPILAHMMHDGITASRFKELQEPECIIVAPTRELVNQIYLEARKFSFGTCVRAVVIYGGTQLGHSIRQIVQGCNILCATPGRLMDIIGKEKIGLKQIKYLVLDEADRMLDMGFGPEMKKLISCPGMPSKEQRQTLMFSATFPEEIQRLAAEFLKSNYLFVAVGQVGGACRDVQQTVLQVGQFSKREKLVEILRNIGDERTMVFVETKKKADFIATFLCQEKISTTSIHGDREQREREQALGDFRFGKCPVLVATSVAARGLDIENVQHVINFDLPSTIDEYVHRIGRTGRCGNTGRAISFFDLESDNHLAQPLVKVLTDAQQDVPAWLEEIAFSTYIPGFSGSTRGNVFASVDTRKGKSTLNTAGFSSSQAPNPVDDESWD
inactive: bafetinib 0.244 | [1] -0.511 | nilotinib -0.172 | [2] -0.187 | dasatinib 0.107 | [3] -0.068 | [4] -0.217 | [5] 0.052 | tipifarnib 0.268 | mubritinib -0.484

DNAJB12 (UniProt Q9NXW2)
inactive: bafetinib -0.057 | [1] 0.007 | nilotinib -0.158 | [2] 0.041 | dasatinib -0.068 | [3] 0.015 | [4] -0.04 | [5] -0.039 | tipifarnib 0.016 | mubritinib 0.01

EEF1G isoform 2 (UniProt P26641)
inactive: bafetinib 0.033 | [1] 0.083 | nilotinib -0.034 | [2] -0.03 | dasatinib -0.032 | [3] 0.045 | [4] -0.03 | [5] -0.05 | tipifarnib -0.124 | mubritinib 0.028

EDC4 (UniProt Q6P2E9)
inactive: bafetinib 0.006 | [1] 0 | nilotinib 0.013 | [2] -0.077 | dasatinib -0.018 | [3] -0.119 | [4] -0.046 | [5] -0.031 | tipifarnib -0.038 | mubritinib -0.019

FAM177A1 isoform 2 (UniProt Q8N128)
Chain of UniProt Q8N128 (Q8N128 whole entry, looked up): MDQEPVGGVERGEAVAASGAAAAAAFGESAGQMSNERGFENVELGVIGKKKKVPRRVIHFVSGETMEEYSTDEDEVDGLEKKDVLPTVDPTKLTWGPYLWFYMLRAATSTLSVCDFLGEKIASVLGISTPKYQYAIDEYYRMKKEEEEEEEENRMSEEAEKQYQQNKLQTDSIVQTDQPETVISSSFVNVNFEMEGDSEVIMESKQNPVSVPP
inactive: bafetinib -0.125 | [1] -0.007 | nilotinib -0.113 | [2] 0.005 | dasatinib -0.098 | [3] -0.044 | [4] 0.038 | [5] -0.005 | tipifarnib -0.01 | mubritinib 0.004

FADS3 (UniProt Q9Y5Q0)
Chain of UniProt Q9Y5Q0 (Q9Y5Q0 whole entry, looked up): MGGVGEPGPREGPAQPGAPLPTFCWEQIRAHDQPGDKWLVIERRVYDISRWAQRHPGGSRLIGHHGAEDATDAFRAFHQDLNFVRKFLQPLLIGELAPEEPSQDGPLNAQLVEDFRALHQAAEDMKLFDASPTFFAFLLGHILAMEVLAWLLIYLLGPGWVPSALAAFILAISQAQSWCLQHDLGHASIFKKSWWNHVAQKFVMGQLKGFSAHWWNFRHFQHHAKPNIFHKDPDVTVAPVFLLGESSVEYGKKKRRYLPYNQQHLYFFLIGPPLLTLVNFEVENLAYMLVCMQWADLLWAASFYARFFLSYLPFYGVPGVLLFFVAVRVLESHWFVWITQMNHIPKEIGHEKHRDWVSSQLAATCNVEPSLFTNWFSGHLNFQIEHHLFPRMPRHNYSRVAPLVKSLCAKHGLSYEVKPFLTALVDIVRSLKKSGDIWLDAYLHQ
inactive: bafetinib -0.11 | [1] 0.044 | nilotinib 0.108 | [2] -0.012 | dasatinib -0.109 | [3] -0.013 | [4] 0.034 | [5] -0.037 | tipifarnib -0.033 | mubritinib 0.059

EPHX2 (UniProt E5RI53)
inactive: bafetinib -0.17

CYP51A1 (UniProt Q16850)
active: tipifarnib 1.27
inactive: bafetinib 0.02 | [1] -0.019 | nilotinib 0.156 | [2] -0.03 | dasatinib 0.092 | [3] -0.016 | [4] -0.016 | [5] -0.143 | mubritinib 0.047

ECH1 (UniProt Q13011)
Chain of UniProt Q13011 (Q13011 whole entry, looked up): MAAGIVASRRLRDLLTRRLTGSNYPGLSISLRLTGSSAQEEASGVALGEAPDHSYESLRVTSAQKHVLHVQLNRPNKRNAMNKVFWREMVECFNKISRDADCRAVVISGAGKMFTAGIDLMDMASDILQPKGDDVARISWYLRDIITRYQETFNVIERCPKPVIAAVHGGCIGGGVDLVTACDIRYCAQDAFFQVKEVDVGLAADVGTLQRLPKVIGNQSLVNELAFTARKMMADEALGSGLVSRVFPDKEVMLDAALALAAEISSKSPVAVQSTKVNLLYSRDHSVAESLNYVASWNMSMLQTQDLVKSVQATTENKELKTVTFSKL
inactive: bafetinib 0.318 | [1] -0.003 | nilotinib -0.024 | [2] 0.013 | dasatinib 0.249 | [3] -0.033 | [4] 0.134 | [5] 0.039 | tipifarnib -0.056 | mubritinib -0.011

FADS1 (UniProt F5GYH4)
inactive: bafetinib 0.034
